Compounds with a hit are over-represented: about 3.8% of the library has one in this group of screens.
MBNL1 CUG block – inhibitors of human MBNL1 binding to CUG repeat RNA | Q9NR56 | TR-FRET MBNL1-His/biotin-(CUG)12 binding, 665/545 ratio | Potency, µM (doses to about 57.5 µM), hits mostly inhibitors | 0.036% of 280,000 active | AID 2675; active = well fitted inhibition curve with a large enough effect in the signal ratio, with a control signal flat, not every such curve was filed as active; inconclusive = small, poorly fitted or top-dose-only effect, or effect the other way, or a change in a side signal; inactive = no such curve, though single readings can be large or run the other way; the % refers to the signal ratio
Target sequence (Q9NR56 whole entry, looked up): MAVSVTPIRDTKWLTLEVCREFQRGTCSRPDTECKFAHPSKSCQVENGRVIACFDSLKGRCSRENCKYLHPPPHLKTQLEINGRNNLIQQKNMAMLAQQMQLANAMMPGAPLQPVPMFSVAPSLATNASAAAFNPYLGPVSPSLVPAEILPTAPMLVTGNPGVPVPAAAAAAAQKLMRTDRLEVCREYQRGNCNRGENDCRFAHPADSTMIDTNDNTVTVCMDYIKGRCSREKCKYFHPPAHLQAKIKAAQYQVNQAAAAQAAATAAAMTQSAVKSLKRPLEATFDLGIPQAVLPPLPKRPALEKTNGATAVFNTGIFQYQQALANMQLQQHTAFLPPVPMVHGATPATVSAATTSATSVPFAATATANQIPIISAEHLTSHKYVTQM
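Compounds (final 92 nM to 58 uM) are added to His-tagged MBNL1 and biotin-(CUG)12, then terbium anti-His antibody and streptavidin-XL665 (5 nM final). After 60 min at room temperature, the 665/545 nm ratio is read.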
PLK1 PBD block – PLK1 (human) polo-box domain binding inhibition. Plk1 PBD binding of FITC phosphopeptide, fluorescence polarization. Potency, µM, actives largely listed as inhibitors. 2.8% of 360,000 active; note: series mostly up to about 57 µM; nearly all actives have a fitted effect of over 65% in size
hERG WT inh – inhibitors of human wildtype KCNH2 potassium channel | U2OS, BacMam KCNH2, thallium flux FluxOr; stronger effect = lower value | 0.37% of 340,000 active | AID 720551 | activity change, % at 1.84 µM;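 active = maximum activity change below -70%; inconclusive = maximum activity change between -70% and -50%; inactive = maximum activity change above -50%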
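U2OS cells transduced with wild-type KCNH2 virus are loaded with FluxOr dye for 45 min, and thallium flux is measured in kinetic reads before and after stimulation buffer. Rate constants are normalized to DMSO controls.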
CBFb RUNX1 block – CBF-beta/RUNX1 interaction disruption. 230,000 tested, under 10 active. Q01196+Q13951. AID 1477. Potency, µM (series often up to 59.8 µM), most hits filed as inhibitors. AlphaScreen CBFb-His/RUNX1-biotin binding, biochemical
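Read-out: AlphaScreen. Format: His-CBF-beta with biotinylated RUNX1 (30 nM each) preincubated 20 min, compound 15 min, Ni-chelate plus streptavidin beads 90 min; room temperature throughout.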
KCNH2 3.1 inh – blocks the human KCNH2 3.1 channel isoform | U2OS KCNH2 3.1, thallium flux FluxOr; stronger effect = lower value | activity change, % (tested at about 1.8 µM) | 0.95% of 340,000 active | AID 720553;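 active = maximum activity change below -70%; inconclusive = maximum activity change from -70% to -50%; inactive = maximum activity change above -50%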;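 note: thallium influx rate constant from kinetic fluorescence after stimulation buffer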
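Virally transduced U2OS (3.1 isoform, 4 h infection in dark at RT) → overnight 37 C → FluxOr + Red40 in HBSS/HEPES, 45 min → stimulation buffer, 2 min kinetic read → rate constant vs DMSO controls.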
VDR inh – inhibitors of human vitamin D receptor; VDR-SRC2-3 peptide fluorescence polarization, 2 h; Potency, µM, actives largely listed as inhibitors; 0.93% of 400,000 active
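Inhibition of the VDR/SRC2-3 peptide interaction is quantified by fluorescence polarization. Compounds (23 nl, pintool) incubate with the reagents for 2 hours at ambient room temperature.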
Numbers stand for hits; n = inactive; u = inconclusive; x = no result shown; [ ] = dose if it differs, or a comment. Unless noted, calls come from the whole dose curve; as a rule, active = well fitted curve in the direction sought with a large enough effect; inconclusive = small, poorly fitted or top-dose-only effect, or another doubt; inactive = no such curve, though single readings can be large; an effect the other way counts as inactive or inconclusive.

SMILES	MBNL1 CUG block	PLK1 PBD block	hERG WT inh	CBFb RUNX1 block	KCNH2 3.1 inh	VDR inh
N#Cc1nc(-c2ccc(OCc3ccc(Cl)cc3)cc2)oc1N1CCCCC1	x	x	x	x	x	n
CCOC(=O)c1cnc2cc(C(F)(F)F)ccc2c1Nc1cc(C)ccc1OC	x	x	x	x	x	n
COc1cccc2c(C)nc(Nc3nc(CSc4nnc(C)s4)cc(=O)[nH]3)nc12	n	24µM	n	n	n	79µM
CCOC(=O)c1c(NC(=O)/C=C/c2ccc(C)o2)sc(C)c1C	n	26.7µM	n	n	n	n
COc1ccccc1NC(=S)NNC(=S)Nc1ccc(OC(F)F)cc1	n	23.8µM	n	n	n	u
Cc1cccc(OCCn2c(SCC(N)=O)nc3ccccc32)c1	x	x	x	x	x	n
C=CCOc1ccc(C(c2c(O)nc(SC)[nH]c2=O)c2c(O)nc(SC)[nH]c2=O)cc1	x	11.9µM	n	x	n	22.4µM
CCOC(=O)c1sc(=S)n(C)c1NC(=O)c1ccc(OC)cc1	n	3.36µM	n	n	n	50.1µM
O=c1c2cc3c(cc2n(Cc2ccc(F)cc2)c(=O)n1Cc1nc(-c2ccccc2)no1)OCO3	x	x	x	x	x	n
CC(=O)c1c(C)oc2ccc(NS(=O)(=O)c3ccc(O)c(C(=O)O)c3)cc12	n	n	n	n	n	n
O=C(Nc1ccccc1)Oc1ccc[nH]c1=O	n	15µM	n	n	n	n
COc1ccc(S(=O)(=O)c2c(O)c3ccc(C(=O)Nc4ccc(F)cc4F)cc3[nH]c2=O)cc1	n	n	n	x	n	n
COc1cc(/C=C2/SC(=S)N(CC(=O)O)C2=O)ccc1OC(=O)c1cccs1	u	23.8µM	n	n	n	u
COC(=O)c1ccccc1NC(=O)CN1C(=O)COc2ccccc21	x	x	x	x	x	n
Nc1c(C(=O)Nc2ccccc2)sc2nc(N3CCOCC3)c3c(c12)CCCC3	x	u	n	x	n	x
COC(=O)c1sc2ccccc2c1C(=O)OC	n	n	n	n	n	n
CCCCCCCNC(=O)C1(CC2CC(c3ccc(Cl)cc3)=NO2)CCN(C(=O)c2ccccc2)CC1 (centres undefined)	n	n	x	x	x	n
N#Cc1ccc(-c2ccc(OCC(O)CN3CCCCC3)cc2)cc1 (centres undefined)	n	n	n	x	n	n
CNc1ccc(C(=O)Oc2cc(O/N=[N+](\[O-])N(C)C)c([N+](=O)[O-])cc2[N+](=O)[O-])cc1	x	x	x	n	x	n
CCCCS(=O)(=O)N1C2=NC(C(=O)OC)=C(C(=O)OC)[C@@H]3N(C)c4ccccc4[C@]23C[C@H]1C(=O)OC	x	x	x	n[13.1 µM]	x	x
O=C(COC(=O)c1ccccc1C(=O)c1ccccc1)NCc1ccc(F)cc1	x	24µM	n	n	n	u
COCCNC(=O)COc1ncnc2scc(-c3ccc(F)cc3)c12	n	n	n	n	-112.0	n
COc1ccc(Cl)cc1NC(=O)Cn1nnc(C(=O)NCc2cccs2)c1N	x	x	x	x	x	n
c1ccc2nc3c(cc2c1)CCCCC3	n	3.4µM	n	n	n	u
c1ccc(SCc2nc(-c3ccncc3)no2)cc1	n	13.4µM	n	n	n	n
SMILES	MBNL1 CUG block	PLK1 PBD block	hERG WT inh	CBFb RUNX1 block	KCNH2 3.1 inh	VDR inh
Cc1cccc(C)c1NC(=O)c1ccccc1C(=O)O	n	n	n	x	n	n
CN1CCc2c(sc3c2c(=O)n(-c2ccccc2)c2nnc(SCc4ccc(Cl)cc4)n32)C1	u	n	-186	n	n	n
N#C/C(=C/C=C/c1ccccc1)C(=O)Nc1ccccc1	n	n	n	n	n	n
Cc1ccc(-n2cc(CN3CCNC(=O)CC3)c(-c3cccc(C)c3)n2)cc1	n	16.8µM	n	n	n	u
Cc1ccc2c(=O)cc(C(=O)Nc3ccc(S(=O)(=O)N4CCCCC4)cc3)oc2c1	x	x	x	x	x	n
C=C1C(=O)OC2C1CCC(C)=C1C(=O)C3OC3(C)C12 (centres undefined)	x	18.9µM	n	x	n	u
CC(=O)Nc1ccc(Nc2nc(Nc3ccc(Cl)cc3)nc(N3CCOCC3)n2)cc1	x	x	x	x	x	n
Cc1ccc(S(=O)(=O)NCC(=O)OCN2C(=O)c3ccccc3C2=O)cc1	n	5.3µM	n	n	n	n
CC(C)(C)NC(=O)CCc1nnc(Cc2c[nH]c3ccccc23)o1	n	n	n	n	-109.7	n

Screening data: PubChem, National Center for Advancing Translational Sciences (NCATS)
